Glioma ERSR ind: qHTS for Inducers of the Endoplasmic Reticulum Stress Response (ERSR) in Human Glioma: qHTS. Potency, µM, without a hit: at the highest dose activation, usual class: activators. 0.02% of 420,000 active. AID 602332, 2012. U87-MG GRP78 promoter luciferase reporter, 16 h; note: series mostly up to about 76 µM; % of control where 0% means no effect; nearly all actives have a fitted effect of over 35% in size
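ERSR induction read as luciferase luminescence (Bright-Glo, 10 min at room temperature) in stably transfected human U87-MG glioma cells exposed to compounds for 16 h, using GRP78 as sensor.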
G9a block: qHTS Assay for Inhibitors of Histone Lysine Methyltransferase G9a | Histone-lysine N-methyltransferase EHMT2 (Homo sapiens), Q96KQ7 | G9a H3K9 monomethylation, AlphaScreen, 2 h | Potency, µM (doses to about 102 µM), without a hit: at the highest dose activity, negative = inhibition, most hits filed as inhibitors | 8.8% of 350,000 active; note: % is set by controls: 0 for no effect and ±100 for the full control effect; nearly all actives have a fitted effect of over 75% in size
Target sequence (Q96KQ7 913-1193 limits assumed): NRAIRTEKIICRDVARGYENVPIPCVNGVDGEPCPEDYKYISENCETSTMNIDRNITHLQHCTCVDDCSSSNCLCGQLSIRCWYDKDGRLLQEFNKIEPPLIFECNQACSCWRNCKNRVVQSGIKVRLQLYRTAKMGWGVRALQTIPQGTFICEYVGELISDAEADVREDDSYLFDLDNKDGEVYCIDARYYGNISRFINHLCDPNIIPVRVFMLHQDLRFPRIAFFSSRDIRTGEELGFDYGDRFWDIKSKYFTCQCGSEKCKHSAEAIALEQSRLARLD
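AlphaScreen read-out: biotin-H3K9 peptide (500 nM) methylation by 20 nM enzyme with 20 uM SAM, 2 h at room temperature after 15 min compound preincubation; anti-monomethyl H3K9 antibody plus donor/acceptor beads, 10 min dark.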
12-LOX inh: Primary qHTS assay for inhibitors of human arachidonate 12S-lipoxygenase (ALOX12): Round 2; Potency, µM (highest dose often 108 µM), inactives show top-dose activity change, negative = inhibition, hits mostly inhibitors; AID 1671190, 2021; purified 12hLO, xylenol orange hydroperoxide absorbance; 1.1% of 580,000 active; Polyunsaturated fatty acid lipoxygenase ALOX12 (Homo sapiens), P18054; note: % is set by controls: 0 for no effect and ±100 for the full control effect
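Hydroperoxide product was detected by ferrous iron/xylenol orange as the 573 to 405 nm absorbance ratio. Arachidonic acid at 40 uM (final) was turned over for 30 min at room temperature by 150 nM human 12hLO, pH 7.0 Hepes buffer, after 15 min compound preincubation.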
VDR inhibitor: Inhibitors of the vitamin D receptor (VDR): qHTS. Potency, µM, for inactives: max response, negative = inhibition, hits mostly inhibitors. AID 504847, 2011. 0.93% of 400,000 active. VDR-SRC2-3 peptide fluorescence polarization, 2 h; note: % is set by controls: 0 for no effect and ±100 for the full control effect
Target sequence (P11473 whole entry, looked up): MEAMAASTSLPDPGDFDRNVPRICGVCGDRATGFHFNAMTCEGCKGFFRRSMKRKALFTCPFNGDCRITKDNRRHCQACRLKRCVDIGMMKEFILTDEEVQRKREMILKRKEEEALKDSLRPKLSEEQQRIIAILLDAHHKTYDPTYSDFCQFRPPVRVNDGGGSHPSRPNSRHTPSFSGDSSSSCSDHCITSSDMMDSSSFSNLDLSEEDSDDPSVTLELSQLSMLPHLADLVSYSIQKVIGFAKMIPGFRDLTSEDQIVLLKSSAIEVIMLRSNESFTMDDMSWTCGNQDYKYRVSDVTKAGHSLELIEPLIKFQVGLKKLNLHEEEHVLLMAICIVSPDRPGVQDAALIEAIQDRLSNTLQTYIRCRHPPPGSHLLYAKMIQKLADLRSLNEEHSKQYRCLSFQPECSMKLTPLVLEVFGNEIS
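After 23 nl compound addition and a short centrifugation, plates sat for 2 hours at ambient temperature; polarization of fluorescence then indicated loss of VDR binding to peptide SRC2-3.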
Sfp PPTase inh: qHTS Assay for Inhibitors of Bacillus subtilis Sfp phosphopantetheinyl transferase (PPTase); 4'-phosphopantetheinyl transferase ffp (Bacillus subtilis), Q9F4F7; Biochemical Sfp PPTase activity, qHTS; Potency, µM, for the others: largest response in the series, negative = inhibition, actives largely listed as inhibitors; 3.5% of 310,000 active; AID 1490, 2009;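 note: the enzyme is Sfp with the accession as filed and its product quenches rhodamine fluorescence; 0% = enzyme reaction without inhibitor and -100% = no enzyme wells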
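Compounds were incubated with enzyme (final 15 nM) for 15 min at room temperature before substrate addition started the reaction. Fluorescence at 525 nm excitation, 598 nm emission was recorded immediately and after 30 minutes.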
Numbers without * were called inactive; i = inactive; ? = inconclusive; / = not tested or not shown; ! = not confirmed by another sample; [ ] = dose if it differs, or a comment. Shown is part of a subset that was picked to be rich in hits. Calls come from the whole dose curve; as a rule, active = well fitted curve in the direction sought with a large enough effect; inconclusive = small, poorly fitted or top-dose-only effect, or another doubt; inactive = no such curve, though single readings can be large; an effect the other way counts as inactive or inconclusive. Potency is the fitted concentration of half-maximal effect.

SMILES	Glioma ERSR ind	G9a block	12-LOX inh	VDR inhibitor	Sfp PPTase inh
CCOc1ccc(-c2csc(/C(C#N)=C\c3ccc(O)c([N+](=O)[O-])c3)n2)cc1	-2.2%	?	-19.8%	-1.7%	79.4µM*
COc1ccc(/C=N/OCC(=O)OCC(=O)c2ccc(Cl)cc2)cc1	/	/	-0.9%	/	/
CC1Cc2cc(/C=C3/SC(=S)NC3=O)ccc2O1 (stereo unspecified)	5.7%	?	?	87.3%	-2.4%
Cc1oc(-c2ccccc2)nc1CN1CCCC1c1nnc2ccccn12 (stereo unspecified)	/	/	18.3%	/	/
Cc1ccc(OCC(=O)NCCC2CCN(C(=O)Nc3ccccc3F)CC2)cc1	/	/	18.0%	/	/
O=C(O)c1ccccc1Cc1nc2cc(Cl)ccc2c(=O)[nH]1	-2.5%	-30.9%	-15.0%	-15.9%	23.8%
CSc1n[nH]c(/N=C/c2oc(O)c3ccccc23)n1	-2.5%	20µM*	-13.6%	6.7%	-4.6%
CCNC(=O)NC[C@H]1Cn2c(-c3cccc(Cl)c3)cnc2CO1	/	/	79.4%[176 µM]	/	/
CN(C)CCCc1cc(C(=O)Nc2ccc(-c3ccncc3)cc2)ccc1O	-5.3%	25.1µM*!	?	0.3%	-1.3%
Cc1ccccc1COC(=O)c1cc([N+](=O)[O-])ccc1N1CCOCC1	-0.9%	?	0.0%	-20.3%	16.8%
CNC(=O)NC(=O)C(NC1CCCc2ccccc21)c1ccccc1 (stereo unspecified)	0.9%	?	-5.5%	-8.6%	6.7%
C[N+]1(CC(=O)OCCCc2ccccc2)CCOCC1	-3.0%	70.8µM*	?	9.3%	-0.9%
Cc1csc(N2CCN(c3cc4nc(-c5ccncc5)[nH]c4cc3Cl)CC2)n1	-2.7%	7.94µM*	-0.2%	-25.9%	79.4µM*
Cc1c(Cl)cccc1NC(=O)c1ncn[nH]1	-6.2%	11.2µM*	34.4%	7.2%	-11.9%
COc1cc(C)c(C(C)C)cc1S(=O)(=O)N1CCC(C)CC1	/	/	30.8%	/	/
COC(=O)c1cc(NC(=O)c2cccc(C(F)(F)F)c2)c(=O)oc1C	-1.8%	28.2µM*	1.0%	1.9%	?
O=C(NC1=C(Nc2ccc(F)cc2)C(=O)c2ccccc2C1=O)c1ccc(Cl)cc1	2.0%	5.01µM*	4.8%	-25.9%	-1.7%
COc1ccc(C(=S)N(C)C)cc1OC	-4.0%	?	-21.6%	?	44.7µM*
Cn1c(SCC(=O)Nc2sccc2C#N)nnc1-c1cccc(Cl)c1	/	/	-2.3%	/	/
O=C(Nc1cccnc1N1CCCC1)N1CCN(c2cnccn2)CC1	/	/	-5.4%	/	/
CN(C)c1nc(N)nc(COc2ccc(Cl)c3ccccc23)n1	/	/	-11.4%	/	/
OCC1OC([S-])[C@H](O)C(O)C1O.[Au+] (stereo partly specified)	3.1%	?	/	?	2.24µM*
CC(C)NCCOCCSc1ccc(Cl)cc1	-4.8%	8.91µM*	?	11.0%	-24.0%
O=C(CSC1=NS(=O)(=O)c2cc(Cl)ccc2N1)Nc1ccccc1F	-1.5%	10.0%[2.33 µM]	?	-12.1%	/
COC(CNc1nc(Nc2ccc(F)cc2)c2cnn(-c3ccccc3)c2n1)OC	/	/	0.1%	/	/
SMILES	Glioma ERSR ind	G9a block	12-LOX inh	VDR inhibitor	Sfp PPTase inh
CCN(CC)c1ccc(NC(=O)CN(C)Cc2cccs2)cc1	1.2%	8.91µM*	1.3%	?	-9.9%
CCOC(=O)c1[nH]c2ccc(C)cc2c1N	2.7%	1.78µM*	-11.4%	-5.1%	17.8µM*
COc1ccccc1-c1noc(CCCC(=O)Nc2ccc(S(=O)(=O)N3CCC(C)CC3)cc2)n1	/	/	-2.1%	/	/
CCOc1ccccc1C(=O)N1CCC[C@H]1c1nc(-c2ccc(F)cc2)no1	/	/	20.0%	/	/
CCc1cc(Cn2nc(-c3ccccc3)cc2C(=O)NCCOC)on1	3.5%	18.7%[12.7 µM]	-8.7%	-3.1%	/
Cc1ccc(C)c(SCC(=O)OCC(=O)c2ccco2)c1	-2.4%	?	39.8µM*	2.3%	-4.4%
c1csc(CNCCC2CCCC2)c1	/	/	-22.3%	/	/
COc1ccc(N2C(=O)CC(NNc3nc4ccccc4s3)C2=O)cc1 (stereo unspecified)	-4.0%	-20.0%[59 µM]	105.3%	-0.1%	-4.6%
CC1Sc2ccc(C(=O)NCc3ccccn3)cc2NC1=O (stereo unspecified)	3.6%	?	-22.9%	79.4µM*	/
CN1CCN(c2nc(-c3cc4ccccc4o3)cs2)CC1	0.7%	?	7.1%	-7.3%	-7.8%
COc1ccc(N=Nc2c(C)[nH][nH]c2=O)cc1	8.8%	?	?	-4.3%	-12.9%
CCOC(=O)c1ccccc1N/C=C/C(=O)c1cccs1	5.9%	31.6µM*	?	7.9%	-15.6%
Cc1c(CC(=O)NC2CC2)c2c(n1Cc1ccc(F)cc1)CCCC2=O	/	/	34.9%	/	/
O=C(NCC1CCCO1)Nc1cccc(-c2nnc3n2CCCC3)c1 (stereo unspecified)	/	/	-12.3%	/	/
O=S(=O)(c1ccccc1)c1nc(-c2ccco2)oc1NCCN1CCOCC1	-3.1%	?	-27.3%	18.6%	?
Cc1ccc(C2CC2c2n[nH]c(=S)n2-c2ccc(Cl)cc2)cc1 (stereo unspecified)	2.8%	22.4µM*	?	3.4%	20.3%
CC(C)CN(C(=O)CN1CCN(c2ccc(O)cc2)CC1)c1c(N)n(CC(C)C)c(=O)[nH]c1=O	2.3%	?	-22.2%	-8.6%	25.1µM*
CC1CCC(NC(=O)C2CCN(S(=O)(=O)c3ccc4nc5c(c(C(=O)O)c4c3)CC(C)CC5)CC2)CC1 (stereo unspecified)	-0.6%	50.1µM*	-18.3%	3.3%	15.4%
CCO/C=C1/C(=O)N(C(C)=O)c2ccccc21	-2.0%	10µM*	-13.0%	-6.1%	?
Cc1ccc(NC(=O)CNCc2ccccc2Cl)cc1S(=O)(=O)N(C)C	2.9%	-12.1%	?	0.2%	?
Cc1sc2nc(CSCC(=O)N(C)c3ccccc3)[nH]c(=O)c2c1C	-2.0%	5.5%[59 µM]	14.7%	6.5%	-14.5%
COc1cccc(CN2CCCC(Cc3ncc(C)n3Cc3ccccc3)C2)c1OC (stereo unspecified)	/	/	28.8%	/	/
Cn1c(C(=O)N2CCN(C(=O)C3CCCCC3)CC2)cc2ccccc21	/	/	6.6%	/	/
Cc1ccccc1C1=NN(S(C)(=O)=O)C(c2ccc3nccnc3c2)C1 (stereo unspecified)	/	/	-17.4%	/	/
OC1=C(O)c2nc3cc(C(F)(F)F)ccc3nc21	-5.1%	?	?	-7.4%	50.1µM*
CCC1CCCCN1C(=O)/C=C/c1ccc(Br)cc1 (stereo unspecified)	/	/	14.1%	/	/
CCc1ccc(C2=NNC(=Nc3cccc(S(=O)(=O)N(C)C)c3)SC2)cc1	-2.1%	0.9%[59 µM]	-15.6%	-1.1%	70.8µM*
